Drawing on PMC11006913, this text covers binding signal for four sequences.

Numbering of substitutions follows the chain as printed.

Common to all, as to assay: PBM; 200 nM protein, PBS
Details in all cases: dsDNA, one strand shown

The target in assay [1] is HESX1 (Homo sapiens, UniProt Q9UBX0 95-180, R165K).
Assay [2] deals with HOXA4 (Homo sapiens, UniProt Q00056 201-287, W262R).
Assay [3] deals with HESX1 (Homo sapiens, UniProt Q9UBX0 95-180).
Assay [4] deals with HOXA2 (Homo sapiens, UniProt O43364 129-215, R185T).
HOXA2 (Homo sapiens, UniProt O43364 129-215, R185T), sequence (O43364 129-215 R185T): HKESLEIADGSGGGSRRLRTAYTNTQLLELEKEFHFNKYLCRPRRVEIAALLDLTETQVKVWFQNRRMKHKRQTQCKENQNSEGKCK
Assay [5] has as its target HOXA4 (Homo sapiens, UniProt Q00056 201-287, R217L).
The target of assay [6] is HOXA2 (Homo sapiens, UniProt O43364 129-215, R185K).
HOXA2 (Homo sapiens, UniProt O43364 129-215, R185K), sequence (O43364 129-215 R185K): as the sequence (O43364 129-215 R185T) above, with T57K counted along it
For assay [7], the target named is HOXA4 (Homo sapiens, UniProt Q00056 201-287).
HOXA4 (Homo sapiens, UniProt Q00056 201-287), sequence (Q00056 201-287): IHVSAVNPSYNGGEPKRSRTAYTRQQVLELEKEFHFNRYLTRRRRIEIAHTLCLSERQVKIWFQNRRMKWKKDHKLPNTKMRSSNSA
The target of assay [8] is HESX1 (Homo sapiens, UniProt Q9UBX0 95-180, R109Q).
HESX1 (Homo sapiens, UniProt Q9UBX0 95-180, R109Q), sequence (Q9UBX0 95-180 R109Q): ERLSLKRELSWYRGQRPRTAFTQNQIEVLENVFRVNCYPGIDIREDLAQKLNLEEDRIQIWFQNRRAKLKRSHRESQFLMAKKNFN
The target of assay [9] is HESX1 (Homo sapiens, UniProt Q9UBX0 95-180, P111T).
HESX1 (Homo sapiens, UniProt Q9UBX0 95-180, P111T), sequence (Q9UBX0 95-180 P111T): as the sequence (Q9UBX0 95-180 R109Q) above, with Q15R, P17T counted along it
Assay [10] has as its target HESX1 (Homo sapiens, UniProt Q9UBX0 95-180, F115L).
The target in assay [11] is HOXA2 (Homo sapiens, UniProt O43364 129-215, Y150S).
HOXA2 (Homo sapiens, UniProt O43364 129-215, Y150S), sequence (O43364 129-215 Y150S): as the sequence (O43364 129-215 R185T) above, with Y22S, T57R counted along it
The target of assay [12] is HOXA4 (Homo sapiens, UniProt Q00056 201-287, W262F).
HOXA4 (Homo sapiens, UniProt Q00056 201-287, W262F), sequence (Q00056 201-287 W262F): as the sequence (Q00056 201-287) above, with W62F counted along it
The target of assay [13] is HOXA2 (Homo sapiens, UniProt O43364 129-215).
HOXA2 (Homo sapiens, UniProt O43364 129-215), sequence (O43364 129-215): as the sequence (O43364 129-215 R185T) above, with T57R counted along it
Assay [14] addresses HOXC9 (Homo sapiens, UniProt P31274 178-260, K195R).
In assay [15] the target is HOXC9 (Homo sapiens, UniProt P31274 178-260).
HOXC9 (Homo sapiens, UniProt P31274 178-260), sequence (P31274 178-260): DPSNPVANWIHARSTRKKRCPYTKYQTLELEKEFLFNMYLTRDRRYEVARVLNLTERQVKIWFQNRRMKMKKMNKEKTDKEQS
Assay [16] addresses HOXC9 (Homo sapiens, UniProt P31274 178-260, R193K).
The target of assay [17] is HOXC9 (Homo sapiens, UniProt P31274 178-260, R222W).
HOXC9 (Homo sapiens, UniProt P31274 178-260, R222W), sequence (P31274 178-260 R222W): as the sequence (P31274 178-260) above, with R45W counted along it
The target in assay [18] is T1, SIX6 (Homo sapiens, UniProt O95475 114-200, L167I).
T1 sequence: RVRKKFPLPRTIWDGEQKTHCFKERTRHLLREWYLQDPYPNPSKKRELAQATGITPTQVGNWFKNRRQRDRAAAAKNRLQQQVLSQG

In assay [19] the target is T2, SIX6 (Homo sapiens, UniProt O95475 114-200, L143V).
T2 sequence: T1 sequence with L30V, I54L

Assay [20] has as its target HOXC10 (Homo sapiens, UniProt Q9NYD6 254-340).
The target of assay [21] is T3, SIX6 (Homo sapiens, UniProt O95475 114-200, H141N).
T3 sequence: T1 sequence with H28N, I54L

In assay [22] the target is T4, SIX6 (Homo sapiens, UniProt O95475 114-200, T165P).
T4 sequence: T1 sequence with T52P, I54L

For assay [23], the target named is T5, SIX6 (Homo sapiens, UniProt O95475 114-200, L167M).
T5 sequence: T1 sequence with I54M

For assay [24], the target named is T6, SIX6 (Homo sapiens, UniProt O95475 114-200, L143M).
T6 sequence: T1 sequence with L30M, I54L

Assay [25] deals with T7, SIX6 (Homo sapiens, UniProt O95475 114-200, L143I).
T7 sequence: T1 sequence with L30I, I54L

Assay [26] addresses T8, SIX6 (Homo sapiens, UniProt O95475 114-200, T165G).
T8 sequence: T1 sequence with T52G, I54L

In assay [27] the target is T9, SIX6 (Homo sapiens, UniProt O95475 114-200, T139Q).
T9 sequence: T1 sequence with T26Q, I54L

For assay [28], the target named is T10, SIX6 (Homo sapiens, UniProt O95475 114-200, T165A).
T10 sequence: T1 sequence with T52A, I54L

Assay [29] concerns the target HOXC10 (Homo sapiens, UniProt Q9NYD6 254-340, K271E).
Assay [30] deals with T11, SIX6 (Homo sapiens, UniProt O95475 114-200, L167V).
T11 sequence: T1 sequence with I54V

The target in assay [31] is PROP1 (Homo sapiens, UniProt O75360 56-141).
PROP1 (Homo sapiens, UniProt O75360 56-141), sequence (O75360 56-141): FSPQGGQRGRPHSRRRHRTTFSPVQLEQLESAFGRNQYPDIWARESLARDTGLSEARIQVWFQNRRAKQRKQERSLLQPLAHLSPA
In assay [32] the target is T12, SIX6 (Homo sapiens, UniProt O95475 114-200).
T12 sequence: T1 sequence with I54L

The target of assay [33] is PROP1 (Homo sapiens, UniProt O75360 56-141, R99H).
PROP1 (Homo sapiens, UniProt O75360 56-141, R99H), sequence (O75360 56-141 R99H): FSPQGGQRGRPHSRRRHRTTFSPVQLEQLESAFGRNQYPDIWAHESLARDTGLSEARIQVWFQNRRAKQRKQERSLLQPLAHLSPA
Assay [34] has as its target T13, SIX6 (Homo sapiens, UniProt O95475 114-200, T165I).
T13 sequence: T1 sequence with T52I, I54L

The target in assay [35] is PROP1 (Homo sapiens, UniProt O75360 56-141, F88S).
PROP1 (Homo sapiens, UniProt O75360 56-141, F88S), sequence (O75360 56-141 F88S): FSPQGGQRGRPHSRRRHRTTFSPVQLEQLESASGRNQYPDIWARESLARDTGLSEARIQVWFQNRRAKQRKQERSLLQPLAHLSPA
Assay [36] deals with ALX1 (Homo sapiens, UniProt Q15699 118-204, L144V).
ALX1 (Homo sapiens, UniProt Q15699 118-204, L144V), sequence (Q15699 118-204 L144V): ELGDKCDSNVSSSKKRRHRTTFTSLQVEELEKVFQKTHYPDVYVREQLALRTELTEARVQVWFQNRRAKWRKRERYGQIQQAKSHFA
For assay [37], the target named is ALX1 (Homo sapiens, UniProt Q15699 118-204, L144R).
ALX1 (Homo sapiens, UniProt Q15699 118-204, L144R), sequence (Q15699 118-204 L144R): as the sequence (Q15699 118-204 L144V) above, with V27R counted along it
Assay [38] deals with VAX1 (Homo sapiens, UniProt Q5SQQ9 86-172).
VAX1 (Homo sapiens, UniProt Q5SQQ9 86-172), sequence (Q5SQQ9 86-172): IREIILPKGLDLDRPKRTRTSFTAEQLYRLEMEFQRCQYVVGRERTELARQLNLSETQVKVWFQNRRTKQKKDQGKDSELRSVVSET
Assay [39] deals with VAX1 (Homo sapiens, UniProt Q5SQQ9 86-172, T142I).
VAX1 (Homo sapiens, UniProt Q5SQQ9 86-172, T142I), sequence (Q5SQQ9 86-172 T142I): as the sequence (Q5SQQ9 86-172) above, with T57I counted along it
Assay [40] addresses ALX1 (Homo sapiens, UniProt Q15699 118-204).
The target of assay [41] is VAX1 (Homo sapiens, UniProt Q5SQQ9 86-172, K157R).
VAX1 (Homo sapiens, UniProt Q5SQQ9 86-172, K157R), sequence (Q5SQQ9 86-172 K157R): as the sequence (Q5SQQ9 86-172) above, with K72R counted along it

HESX1 (Homo sapiens, UniProt Q9UBX0 95-180, F115L), sequence (Q9UBX0 95-180 F115L): as the sequence (Q9UBX0 95-180 R109Q) above, with Q15R, F21L counted along it
HESX1 (Homo sapiens, UniProt Q9UBX0 95-180), sequence (Q9UBX0 95-180): as the sequence (Q9UBX0 95-180 R109Q) above, with Q15R counted along it
HESX1 (Homo sapiens, UniProt Q9UBX0 95-180, R165K), sequence (Q9UBX0 95-180 R165K): as the sequence (Q9UBX0 95-180 R109Q) above, with Q15R, R71K counted along it
HOXC9 (Homo sapiens, UniProt P31274 178-260, R193K), sequence (P31274 178-260 R193K): as the sequence (P31274 178-260) above, with R16K counted along it
HOXC9 (Homo sapiens, UniProt P31274 178-260, K195R), sequence (P31274 178-260 K195R): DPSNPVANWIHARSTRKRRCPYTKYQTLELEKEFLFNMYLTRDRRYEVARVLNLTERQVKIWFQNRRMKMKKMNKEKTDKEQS
HOXC10 (Homo sapiens, UniProt Q9NYD6 254-340), sequence (Q9NYD6 254-340): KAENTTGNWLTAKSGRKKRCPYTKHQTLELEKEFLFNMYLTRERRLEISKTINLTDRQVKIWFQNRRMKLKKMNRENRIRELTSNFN
ALX1 (Homo sapiens, UniProt Q15699 118-204), sequence (Q15699 118-204): as the sequence (Q15699 118-204 L144V) above, with V27L counted along it
HOXA4 (Homo sapiens, UniProt Q00056 201-287, W262R), sequence (Q00056 201-287 W262R): as the sequence (Q00056 201-287) above, with W62R counted along it
HOXC10 (Homo sapiens, UniProt Q9NYD6 254-340, K271E), sequence (Q9NYD6 254-340 K271E): as the sequence (Q9NYD6 254-340) above, with K18E counted along it
HOXA4 (Homo sapiens, UniProt Q00056 201-287, R217L), sequence (Q00056 201-287 R217L): as the sequence (Q00056 201-287) above, with R17L counted along it

For TCCCCCCA, the binding signal with HESX1 [1] was 6.55 upbm affinity estimate (log intensity, higher = more binding, comparable within an allelic series); with HOXA4 [2], 9.6 upbm affinity estimate (log intensity, higher = more binding, comparable within an allelic series); with HESX1 [3], 6.5 upbm affinity estimate (log intensity, higher = more binding, comparable within an allelic series); in the assay with HOXA2 [4], 7.32 upbm affinity estimate (log intensity, higher = more binding, comparable within an allelic series); in the assay with HOXA4 [5] it was 9.7 upbm affinity estimate (log intensity, higher = more binding, comparable within an allelic series); in the assay with HOXA2 [6], 10.4 upbm affinity estimate (log intensity, higher = more binding, comparable within an allelic series). Further, the binding signal is 9.81 upbm affinity estimate (log intensity, higher = more binding, comparable within an allelic series) with HOXA4 [7]; 6.55 upbm affinity estimate (log intensity, higher = more binding, comparable within an allelic series) with HESX1 [8]; 6.52 upbm affinity estimate (log intensity, higher = more binding, comparable within an allelic series) with HESX1 [9]; 6.55 upbm affinity estimate (log intensity, higher = more binding, comparable within an allelic series) with HESX1 [10]; 10.2 upbm affinity estimate (log intensity, higher = more binding, comparable within an allelic series) with HOXA2 [11]; 9.56 upbm affinity estimate (log intensity, higher = more binding, comparable within an allelic series) in the assay with HOXA4 [12]. Besides, in the assay with HOXA2 [13], the binding signal is 7.41 upbm affinity estimate (log intensity, higher = more binding, comparable within an allelic series).
For CCCGGCTC, the binding signal in the assay with HESX1 [1] was 6.39 upbm affinity estimate (log intensity, higher = more binding, comparable within an allelic series); with HOXC9 [14], 9.4 upbm affinity estimate (log intensity, higher = more binding, comparable within an allelic series); with HESX1 [3], 6.47 upbm affinity estimate (log intensity, higher = more binding, comparable within an allelic series); in the assay with HOXC9 [15], 9.46 upbm affinity estimate (log intensity, higher = more binding, comparable within an allelic series); with HOXC9 [16], 9.4 upbm affinity estimate (log intensity, higher = more binding, comparable within an allelic series); in the assay with HESX1 [8], 6.38 upbm affinity estimate (log intensity, higher = more binding, comparable within an allelic series). Also, the binding signal with HESX1 [9] was 6.47 upbm affinity estimate (log intensity, higher = more binding, comparable within an allelic series); with HOXC9 [17], 9.63 upbm affinity estimate (log intensity, higher = more binding, comparable within an allelic series); with HESX1 [10], 6.5 upbm affinity estimate (log intensity, higher = more binding, comparable within an allelic series).
In the case of CGCACGCC, the binding signal in the assay with HESX1 [1] is 6.51 upbm affinity estimate (log intensity, higher = more binding, comparable within an allelic series); in the assay with SIX6 [18] it was 8.9 upbm affinity estimate (log intensity, higher = more binding, comparable within an allelic series); in the assay with SIX6 [19], 8.88 upbm affinity estimate (log intensity, higher = more binding, comparable within an allelic series); with HOXC10 [20], 10.1 upbm affinity estimate (log intensity, higher = more binding, comparable within an allelic series); in the assay with SIX6 [21], 8.95 upbm affinity estimate (log intensity, higher = more binding, comparable within an allelic series); with SIX6 [22], 8.83 upbm affinity estimate (log intensity, higher = more binding, comparable within an allelic series). The binding signal is 9.01 upbm affinity estimate (log intensity, higher = more binding, comparable within an allelic series) in the assay with SIX6 [23]; 8.91 upbm affinity estimate (log intensity, higher = more binding, comparable within an allelic series) with SIX6 [24]; 8.97 upbm affinity estimate (log intensity, higher = more binding, comparable within an allelic series) with SIX6 [25]; 8.9 upbm affinity estimate (log intensity, higher = more binding, comparable within an allelic series) with SIX6 [26]; 6.47 upbm affinity estimate (log intensity, higher = more binding, comparable within an allelic series) with HESX1 [3]; 8.93 upbm affinity estimate (log intensity, higher = more binding, comparable within an allelic series) in the assay with SIX6 [27]. The binding signal with SIX6 [28] is 8.87 upbm affinity estimate (log intensity, higher = more binding, comparable within an allelic series); with HOXC10 [29] it was 10 upbm affinity estimate (log intensity, higher = more binding, comparable within an allelic series); in the assay with SIX6 [30] it was 8.9 upbm affinity estimate (log intensity, higher = more binding, comparable within an allelic series); in the assay with PROP1 [31] it was 6.43 upbm affinity estimate (log intensity, higher = more binding, comparable within an allelic series); with HESX1 [8], 6.54 upbm affinity estimate (log intensity, higher = more binding, comparable within an allelic series); in the assay with SIX6 [32], 8.9 upbm affinity estimate (log intensity, higher = more binding, comparable within an allelic series). In addition, the binding signal with PROP1 [33] is 6.77 upbm affinity estimate (log intensity, higher = more binding, comparable within an allelic series); with SIX6 [34], 8.9 upbm affinity estimate (log intensity, higher = more binding, comparable within an allelic series); with HESX1 [9] it was 6.43 upbm affinity estimate (log intensity, higher = more binding, comparable within an allelic series); with PROP1 [35] it was 6.63 upbm affinity estimate (log intensity, higher = more binding, comparable within an allelic series); with HESX1 [10], 6.48 upbm affinity estimate (log intensity, higher = more binding, comparable within an allelic series).
Regarding GCCAGCCC, the binding signal was 6.58 upbm affinity estimate (log intensity, higher = more binding, comparable within an allelic series) in the assay with HESX1 [1]; 8.95 upbm affinity estimate (log intensity, higher = more binding, comparable within an allelic series) in the assay with SIX6 [18]; 9.67 upbm affinity estimate (log intensity, higher = more binding, comparable within an allelic series) with HOXC9 [14]; 8.86 upbm affinity estimate (log intensity, higher = more binding, comparable within an allelic series) with SIX6 [19]; 9.06 upbm affinity estimate (log intensity, higher = more binding, comparable within an allelic series) with SIX6 [21]; 8.85 upbm affinity estimate (log intensity, higher = more binding, comparable within an allelic series) with SIX6 [22]. Also, the binding signal is 9.06 upbm affinity estimate (log intensity, higher = more binding, comparable within an allelic series) in the assay with SIX6 [23]; 9.06 upbm affinity estimate (log intensity, higher = more binding, comparable within an allelic series) in the assay with SIX6 [24]; 8.94 upbm affinity estimate (log intensity, higher = more binding, comparable within an allelic series) with SIX6 [25]; 9.06 upbm affinity estimate (log intensity, higher = more binding, comparable within an allelic series) with SIX6 [26]; 6.38 upbm affinity estimate (log intensity, higher = more binding, comparable within an allelic series) with HESX1 [3]; 9.07 upbm affinity estimate (log intensity, higher = more binding, comparable within an allelic series) in the assay with SIX6 [27]. In addition, the binding signal in the assay with HOXC9 [15] is 9.67 upbm affinity estimate (log intensity, higher = more binding, comparable within an allelic series); with ALX1 [36] it was 6.53 upbm affinity estimate (log intensity, higher = more binding, comparable within an allelic series); with SIX6 [28], 9.01 upbm affinity estimate (log intensity, higher = more binding, comparable within an allelic series); with HOXC9 [16], 9.67 upbm affinity estimate (log intensity, higher = more binding, comparable within an allelic series); with ALX1 [37], 6.62 upbm affinity estimate (log intensity, higher = more binding, comparable within an allelic series); with SIX6 [30], 8.96 upbm affinity estimate (log intensity, higher = more binding, comparable within an allelic series). Further, the binding signal was 6.42 upbm affinity estimate (log intensity, higher = more binding, comparable within an allelic series) with HESX1 [8]; 8.98 upbm affinity estimate (log intensity, higher = more binding, comparable within an allelic series) in the assay with SIX6 [32]; 7.02 upbm affinity estimate (log intensity, higher = more binding, comparable within an allelic series) with VAX1 [38]; 9.01 upbm affinity estimate (log intensity, higher = more binding, comparable within an allelic series) in the assay with SIX6 [34]; 6.51 upbm affinity estimate (log intensity, higher = more binding, comparable within an allelic series) with HESX1 [9]; 9.62 upbm affinity estimate (log intensity, higher = more binding, comparable within an allelic series) in the assay with HOXC9 [17]. Further, the binding signal in the assay with HESX1 [10] was 6.51 upbm affinity estimate (log intensity, higher = more binding, comparable within an allelic series); with VAX1 [39], 7.2 upbm affinity estimate (log intensity, higher = more binding, comparable within an allelic series); in the assay with ALX1 [40], 6.43 upbm affinity estimate (log intensity, higher = more binding, comparable within an allelic series); with VAX1 [41], 7.16 upbm affinity estimate (log intensity, higher = more binding, comparable within an allelic series).
